# Inconclusive results are not listed. A number with no mark means an inactive call. The source made the active and inactive calls. The call rests on the fitted dose curve; in most records, active means well fitted cell-killing curve with a large enough effect in the repeat runs; inconclusive means weak or mixed curves, or effect the other way; inactive means flat fitted curve, though single readings scatter.
# Test: cAMP Responsive Elements (CRE) small molecule antagonists, cell-based qHTS assay: qHTS cell viability counter screen (AID 2060913); further: nearly all actives have a fitted effect of over 40% in size
# Conditions: CRE-bla HEK293T viability, CellTiter-Glo luminescence, 5 h; series mostly up to 92.4 µM; viability change, negative = cytotoxic: at the top concentration
# From the text: U.S. Tox21 Program National Center for Advancing Translational Sciences [NCATS] Division of Preclinical Innovation [DPI] U.S. Environmental Protection Agency [EPA] National Institutes of Environmental Health Sciences [NIEHS] National Toxicology Program [NTP] U.S. Food and Drug Administration [FDA] Tox21 Assay Overview: CREB (cyclic-AMP Responsive Element Binding Protein) is a cellular transcription factor. It binds to certain DNA sequences called cAMP Responsive Elements (CRE) and regulates the transcription of the genes. […] This cell line can be used to find agonists/antagonists of the cyclic AMP signaling pathway. The activation of the report gene under culture conditions can be detected by fluorescence intensity. This cell line has been used to screen the Tox21 10K compound library to identify agonists that induce oxidative stress. The cytotoxicity of the Tox21 compound library against the CRE-bla cell line was tested in parallel by measuring the cell viability using CellTiter-Glo assay (Promega, Madison, WI) in the same wells.
# Tox21 Assay Protocol Summary: CRE-bla Hek 293T cells were suspended in assay medium (DMEM containing 10% dialyzed FBS, 0.1 mM NEAA, 1 mM sodium pyruvate and 25 mM HEPES) and dispensed at 2,000 cells/4 uL /well into 1536-well black wall/clear bottom plates using a Multidrop Combi (ThermoFisher Scientific, Waltham, MA) dispenser. After the assay plates were incubated at 37 C/5% CO2 for 18 hrs, 23 nL of compounds dissolved in DMSO, positive controls or DMSO only was transferred to the assay plate by a pintool workstation (Kalypsys, San Diego, CA), followed by addition of 1 uL of 1.25uM NKH477 (0.25 uM as final concentration) in assay medium using a Flying Reagent Dispenser (Aurora Discovery, San Diego, CA). The plates were incubated at 37 C and 5% CO2 for 3 hrs. Then 1 uL of LiveBLAzer B/G FRET substrate (Invitrogen, Carlsbad, CA) was added to each well using Bioraptr Flying Reagent Dispenser (FRD, Aurora Discovery, San Diego, CA). The plates were incubated at room temperature for 2 h, then fluorescence intensities were measured using an Envision plate reader (PerkinElmer, Shelton, CT) at Excitation 405nm, Emission 460nm and 530nm. The % activity was determined from the ratio of 460nm/530nm. For cell viability readout that measures cytotoxicity, 4 uL /well of CellTiter-Glo reagent was added into the assay plates using Bioraptr FRD. After 30 min incubation at room temperature, the luminescence intensity in the assay plates was measured using a ViewLux (PerkinElmer, Shelton, CT) plate reader.
# On the % scale 0 is the no-effect control and ±100 the full control effect; potency means the concentration at half of the fitted maximal effect.
Structure (SMILES),"viability change, negative = cytotoxic",Potency
CC(C)C(=O)OCCc1ccccc1,6.7%,–
C1N2CN3CN1CN(C2)C3,–,inactive
c1cc[nH]c1,3.26%,–
CC(=O)N/N=C/c1ccc([N+](=O)[O-])o1,0.202% [at 42.5 µM],–
C=CCOC(=O)C(=C)C,–,inactive
[Cl][Pt-2]([Cl])([Cl])[Cl],13.6%,–
O=C(O)c1cc(O)c2c(c1)C(=O)c1cccc(O)c1C2=O,-4.6%,–
O=C(Oc1ccccc1)c1ccccc1,–,inactive
Clc1ccc(Cl)c(Cl)c1Cl,–,inactive
CCC(=O)/C=C/c1ccc(OC)cc1,11.8%,–
CCCCC(CC)C(=O)OC(C)C (stereo not given),3.5%,–
CC(C)COCC(CN(Cc1ccccc1)c1ccccc1)N1CCCC1 (stereo not given),–,29.8 µM (active)
O=C(Nc1ccc2c(O)c(N=Nc3ccc(N=Nc4ccc(S(=O)(=O)O)cc4)cc3)c(S(=O)(=O)O)cc2c1)c1ccccc1,-2.34%,–
CC(C)CC(C)O (stereo not given),–,inactive
O=C1O[C@H]([C@H](O)CO)C(O)=C1O,–,inactive
O=C(O)Cc1ccccc1Oc1ccc(Cl)cc1Cl,3.67% [at 42.5 µM],–
Cc1ccc(O)c(C(C)(C)C)c1,–,inactive
CCC(Cc1ccccc1)(C(=O)c1ccc(N2CCOCC2)cc1)N(C)C (stereo not given),-15.5%,–
CCO[Si](C)(C)OCC,0.255%,–
C=CC(C)(O)CC/C=C(\C)CC (stereo not given),-0.82%,–

Structure (SMILES),"viability change, negative = cytotoxic",Potency
C[C@]12CCC(=O)C=C1CC[C@@H]1[C@@H]2[C@@H](O)C[C@@]2(C)[C@H]1CC[C@]2(O)C(=O)CO,–,inactive
O=c1c(-c2ccc(O)cc2)coc2cc(O)cc(O)c12,–,inactive
CCCc1ccc(OCC(=O)N2CCN(C(=O)COc3ccc(CCC)cc3OC)CC2)c(OC)c1,-2.32% [at 42.5 µM],–
CC1(C)S[C@@H]2[C@H](NC(=O)C(C(=O)O)c3ccccc3)C(=O)N2[C@H]1C(=O)O (stereo not given in full),-0.289% [at 42.5 µM],–
FC(F)(Cl)C(F)(Cl)Cl,1.36%,–
O=CN1CCOCC1,-6.77%,–
CCCCCCCCOc1ccc(C(=O)c2ccccc2)c(O)c1,–,inactive
OCC1CC2CC1C1CCC(CO)C21 (stereo not given),5.24%,–
CCCCc1nc(Cl)c(CO)n1Cc1ccc(-c2ccccc2-c2nn[nH]n2)cc1,10.4% [at 42.5 µM],–
CC(COCCO)OCCO (stereo not given),1.76%,–
Cc1cccc(N(C)C(=S)Oc2ccc3c(c2)CCC3)c1,-14% [at 42.5 µM],–
COC(=O)c1cccnc1,–,inactive
Oc1c(I)cc(I)c2cccnc12,2.5% [at 42.5 µM],–
C=C(C)C(=O)NCCC[N+](C)(C)C,-0.128%,–
CN1[C@@H]2CC[C@@H]1CC(OC(=O)C(CO)c1ccccc1)C2 (stereo not given in full),1.31% [at 42.5 µM],–
O=C(O)c1cc(Cl)cc(Cl)c1,2.28%,–
CN(C)C(C)(C)CO,6.89%,–
O=C1c2ccccc2-c2ccccc21,-13.2%,–
CC(=O)O[C@H](CC(=O)[O-])C[N+](C)(C)C,0.0355%,–
O=C(O)c1c(Cl)cccc1Cl,3.03%,–

# Source: PubChem BioAssay (Tox21)
